Screening data deposited in PubChem BioAssay by several laboratories.
BoNT A protease: blocks Botulinum neurotoxin A light chain protease. multiplex microsphere protease substrate cleavage, flow cytometry. AID 588499. inhibition, % at 10 µM. 360,000 compounds, 0.17% hits
BJeLR lethal: kills HRASV12-expressing BJeLR cells. BJeLR (HRASV12) viability, CellTiter-Glo ATP luminescence, 48 h. inhibition, % (test concentration not listed). 300,000 compounds, 0.17% hits. AID 1554; in the data active means inhibition above about 50%; inconclusive means no clear call, values can overlap the other calls
BoNT F protease: BoNT F light chain protease inhibition; 360,000 compounds, 0.22% hits; Multiplex microsphere protease cleavage assay, flow cytometry; inhibition, % at 10 µM; in the data active means inhibition above about 35%, passing the limit was not always enough; inconclusive means no clear call, values can overlap the other calls
Bead autofluor: compound fluorescence in toxin protease inhibitor counterscreen | AID 624483 | 360,000 compounds, 3.1% hits | fluorescence intensity (test concentration not listed) | compound autofluorescence counterscreen, microsphere flow cytometry; hits give high values; in the data active means fluorescence intensity above about 16000; inconclusive means no clear call, values can overlap the other calls
Anthrax LF prot: anthrax lethal factor protease inhibition; P15917; multiplex microsphere protease cleavage assay, LF; inhibition, % at 10 µM; 360,000 compounds, 0.12% hits; AID 588501
Target sequence (P15917 whole entry, looked up): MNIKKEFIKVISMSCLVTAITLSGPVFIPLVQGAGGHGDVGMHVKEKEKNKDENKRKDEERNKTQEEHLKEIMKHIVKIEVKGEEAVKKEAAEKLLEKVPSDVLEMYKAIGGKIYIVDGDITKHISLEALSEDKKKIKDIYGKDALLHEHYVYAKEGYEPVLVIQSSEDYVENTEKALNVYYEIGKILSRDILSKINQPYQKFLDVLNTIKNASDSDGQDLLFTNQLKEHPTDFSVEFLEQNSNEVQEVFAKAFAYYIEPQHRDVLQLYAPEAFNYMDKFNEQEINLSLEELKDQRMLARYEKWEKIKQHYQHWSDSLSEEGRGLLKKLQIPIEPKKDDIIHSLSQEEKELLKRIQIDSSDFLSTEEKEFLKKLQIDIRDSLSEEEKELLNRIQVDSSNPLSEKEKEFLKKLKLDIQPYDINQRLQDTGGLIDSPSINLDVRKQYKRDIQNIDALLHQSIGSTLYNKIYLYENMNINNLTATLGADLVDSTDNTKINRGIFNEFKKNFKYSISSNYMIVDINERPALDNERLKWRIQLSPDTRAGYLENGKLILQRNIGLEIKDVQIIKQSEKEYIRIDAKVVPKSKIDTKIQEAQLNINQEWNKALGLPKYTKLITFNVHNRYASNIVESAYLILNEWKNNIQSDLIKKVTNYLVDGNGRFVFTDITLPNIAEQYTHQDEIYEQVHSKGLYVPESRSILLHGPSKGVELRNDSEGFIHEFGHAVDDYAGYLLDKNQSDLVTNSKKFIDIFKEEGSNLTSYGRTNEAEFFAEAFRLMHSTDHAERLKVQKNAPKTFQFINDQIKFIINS
A number is an active result; 0 = inactive; ? = inconclusive; - = not tested or not shown. Only some compounds are listed: those with a hit (about 3.5% of all), similar ones and a draw of the others. Unless noted, no stated cut-off is given here; in the data, active means inhibition above about 30%; inconclusive means no clear call, values can overlap the other calls; inactive means below that.

SMILES | BoNT A protease | BJeLR lethal | BoNT F protease | Bead autofluor | Anthrax LF prot
CC(=O)Nc1ccc(Nc2ncnc3c2cnn3-c2ccccc2)cc1 | ? | 0 | 0 | 23123 | 0
Cc1ccccc1NC(=S)Nc1ccccn1 | 0 | 0 | 37 | 0 | 0
Cn1c(SCC(=O)Nc2ccccc2F)nnc1-c1cc2ccccc2o1 | 0 | 0 | 0 | 0 | 0
O=C(Nc1nc2ccccc2s1)C1CCCN1S(=O)(=O)c1ccc(Cl)cc1 (stereo not drawn) | ? | 0 | 0 | 22849 | 0
COc1ccc(N2CCN(C(=O)CSc3nnc4c(C)cc5ccc(C)c(C)c5n34)CC2)cc1 | 0 | 0 | 0 | 21530 | 0
CCc1ccc(CN(C)C(=O)c2cc(COc3cccc(C(F)(F)F)c3)on2)nc1 | 0 | 0 | 0 | 0 | 0
COC(=O)Cc1cc(=O)[nH]c(/N=C(\N)Nc2ccccc2)n1 | 0 | 0 | 0 | 21352 | 0
N#Cc1cc([N+](=O)[O-])c(-n2nnc3ccccc32)c([N+](=O)[O-])c1 | 0 | 0 | 0 | 0 | 0
CC1(C)CC(=O)C(C=NCC2CCCO2)=C(O)C1 (stereo not drawn) | 0 | - | 0 | 25274 | 0
CCCNc1nc(Nc2ccc(C)cc2)nc(N2CCCC2)n1 | 0 | 0 | 0 | 16266 | 0
Cc1cc(NS(=O)(=O)c2ccc(NC(=O)C(C)Oc3ccc(Cl)cc3)cc2)no1 (stereo not drawn) | 0 | 0 | 0 | 17111 | 0
O=CN(/C=C1\Sc2ccccc2C1=O)Cc1ccccc1 | 0 | 0 | 0 | 22692 | 0
CC(C)c1ccc(OCC(=O)NC(Cc2c[nH]c3ccccc23)C(=O)O)cc1 (stereo not drawn) | 0 | 0 | 0 | 0 | 0
COC(=O)CC1COc2ccccc2N1C(=O)c1ccc(Br)cc1 (stereo not drawn) | 0 | 0 | 0 | 0 | 0
Cc1ccc2c(c1)CCCN2C(=O)c1cc2ccccc2oc1=O | ? | 0 | 0 | 16268 | 0
O=C(c1ccc(-c2ccccc2)cc1)c1ccccc1C(=O)N1CCOCC1 | 0 | 0 | 0 | 22303 | 0
O=C(Cn1nnc2ccccc21)OCC(=O)c1ccc(F)cc1 | - | 0 | - | - | -
NNc1nc(-c2ccccc2)c2cc(Cl)ccc2n1 | 0 | 0 | 0 | 0 | 0
CC(C)(C)c1nc2ccccc2c2nnc(SCC(=O)NCc3ccco3)n12 | 0 | 0 | 0 | 16855 | 0
COC(=O)CC1COc2ccccc2N1C(=O)c1ccc(C(C)(C)C)cc1 (stereo not drawn) | ? | 0 | 0 | 20115 | 0
COc1ccccc1NC(=O)N(C)C[C@H]1Oc2ncc(C#CCN(C)C)cc2C(=O)N([C@H](C)CO)C[C@H]1C | 0 | - | 0 | 0 | 0
CCCn1c(N)c(N(CCOC)C(=O)COC(=O)COc2c(C)cc(C)cc2C)c(=O)[nH]c1=O | 0 | - | 0 | 0 | 0
COc1cc2c(cc1OC)CN(CC(=O)NC(=O)NCc1ccccc1)CC2 | 0 | 0 | 0 | 0 | 0
O=C(Nc1ccc2c(c1)OCO2)C1Cc2c(-c3ccccc3Oc3ccccc3)ccnc2O1 (stereo not drawn) | 0 | - | 0 | 0 | 0
CCOC(=O)C(=C1Nc2ccccc2N1)n1c(-c2cccnc2)nc2ccccc21 | 0 | - | 0 | 0 | 0
SMILES | BoNT A protease | BJeLR lethal | BoNT F protease | Bead autofluor | Anthrax LF prot
COc1ccc(-c2cncc3nccn23)cc1OC | 0 | - | 0 | 0 | 0
Nc1nc(-c2ccccc2)nn1C(=O)Cc1ccccc1 | 0 | 0 | 0 | 0 | 0
Cc1nc(C(F)(F)F)ccc1C(=O)N1CCC1(C)C(=O)NCc1ccc(Cl)cc1 (stereo not drawn) | 0 | - | 0 | 0 | 0
CCCn1nc(NC(=O)CC(C)C)c2cc3ccccc3nc21 | 0 | 0 | 0 | 22379 | 0
COc1cc(CNn2nnnc2N)cc(Br)c1OCC(=O)NC(C)(C)C | 0 | 0 | 0 | 0 | 0
CC(C)C(=O)Nc1ccc(Cc2ccc(NC(=O)C(C)C)c(O)c2)cc1O | 0 | 0 | 0 | 16658 | 0
CC(C)CCn1cnc2c(c1=O)c1nc3ccccc3nc1n2Cc1ccc2c(c1)OCO2 | 0 | 0 | 0 | 0 | 0
Cc1ccc(CN2CCN(/N=C/c3ccc(O)c(O)c3)CC2)cc1 | 0 | 0 | 0 | 0 | 0
CC1CCCC(NC(=O)c2ccc(CNc3c(N4CCCC4)c(=O)c3=O)cc2)C1C (stereo not drawn) | 0 | 0 | 0 | 0 | 0
COc1cc2nc(SCC(=O)NCc3ccco3)n(Cc3ccc(Cl)cc3)c(=O)c2cc1OC | ? | 0 | 0 | 23649 | 0
CCc1ccc2[nH]c(=O)c(C(c3nnnn3Cc3ccc(OC)cc3)N3CCOCC3)cc2c1 (stereo not drawn) | 0 | 0 | 0 | 16212 | 0
Cc1c(C(=O)NCc2ccc(Cl)c(Cl)c2)sc(=O)n1Cc1ccc(C(=O)N(C)C)cc1 | 0 | - | 0 | 0 | 0
Cc1nc(NC(=O)C(C)(C)C)sc1C(=O)Cn1cc(-c2ccc(C(C)(C)C)cc2)nn1 | 0 | - | 0 | 0 | 0
Cc1ccc(NC(=O)CN2C(=O)COc3ccc(C)cc32)nc1 | 0 | 0 | 0 | 21570 | 0
